Laboratory results from ChEMBL document CHEMBL3988442, “University of Dundee, Small-Polar-MMV Screening Library” (2021).
For some assays here: Measured potencies and affinities stand elsewhere.

Experiments:
Design in all cases: scale not given: direction of the effect not stated beside the values
[1] = molecular target: Protein translocase subunit SecA (Escherichia coli (strain K12)) (UniProt P10408); experiment: Assay to Identify E. coli SecA ATPase Inhibitors; assay type: functional; conditions: 30 µM
Protein translocase subunit SecA (Escherichia coli (strain K12)), sequence (P10408 whole entry): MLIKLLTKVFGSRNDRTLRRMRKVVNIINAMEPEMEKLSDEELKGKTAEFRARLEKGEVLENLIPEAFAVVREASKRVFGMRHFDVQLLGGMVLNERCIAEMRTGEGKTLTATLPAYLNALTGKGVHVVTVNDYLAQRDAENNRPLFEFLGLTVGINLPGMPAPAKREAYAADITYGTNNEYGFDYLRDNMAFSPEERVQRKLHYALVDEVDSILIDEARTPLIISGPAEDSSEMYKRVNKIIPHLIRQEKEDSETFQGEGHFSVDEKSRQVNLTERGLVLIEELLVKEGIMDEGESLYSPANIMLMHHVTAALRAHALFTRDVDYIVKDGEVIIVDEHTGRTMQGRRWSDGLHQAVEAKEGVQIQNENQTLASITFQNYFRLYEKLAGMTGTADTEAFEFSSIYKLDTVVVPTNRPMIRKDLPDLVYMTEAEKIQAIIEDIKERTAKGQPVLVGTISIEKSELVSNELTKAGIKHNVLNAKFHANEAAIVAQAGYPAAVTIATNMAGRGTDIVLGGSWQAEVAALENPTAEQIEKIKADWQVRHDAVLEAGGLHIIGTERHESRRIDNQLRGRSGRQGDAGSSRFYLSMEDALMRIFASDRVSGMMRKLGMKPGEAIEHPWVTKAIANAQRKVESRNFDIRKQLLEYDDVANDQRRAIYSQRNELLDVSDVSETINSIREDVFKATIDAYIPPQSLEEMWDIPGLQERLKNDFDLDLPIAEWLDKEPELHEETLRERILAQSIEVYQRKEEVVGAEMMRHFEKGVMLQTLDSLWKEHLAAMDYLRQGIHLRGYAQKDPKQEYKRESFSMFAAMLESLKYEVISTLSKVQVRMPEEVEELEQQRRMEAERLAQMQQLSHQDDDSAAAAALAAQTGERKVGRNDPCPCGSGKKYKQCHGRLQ

[2] = molecular target: T1, Ubiquitin-activating enzyme e1, putative (Leishmania donovani (strain BPK282A1)) (UniProt E9BSI1); experiment: Leishmania donovani Ubiquitin Activating Enzyme (LdE1); assay type: functional; conditions: 30 µM
T1 sequence (whole entry): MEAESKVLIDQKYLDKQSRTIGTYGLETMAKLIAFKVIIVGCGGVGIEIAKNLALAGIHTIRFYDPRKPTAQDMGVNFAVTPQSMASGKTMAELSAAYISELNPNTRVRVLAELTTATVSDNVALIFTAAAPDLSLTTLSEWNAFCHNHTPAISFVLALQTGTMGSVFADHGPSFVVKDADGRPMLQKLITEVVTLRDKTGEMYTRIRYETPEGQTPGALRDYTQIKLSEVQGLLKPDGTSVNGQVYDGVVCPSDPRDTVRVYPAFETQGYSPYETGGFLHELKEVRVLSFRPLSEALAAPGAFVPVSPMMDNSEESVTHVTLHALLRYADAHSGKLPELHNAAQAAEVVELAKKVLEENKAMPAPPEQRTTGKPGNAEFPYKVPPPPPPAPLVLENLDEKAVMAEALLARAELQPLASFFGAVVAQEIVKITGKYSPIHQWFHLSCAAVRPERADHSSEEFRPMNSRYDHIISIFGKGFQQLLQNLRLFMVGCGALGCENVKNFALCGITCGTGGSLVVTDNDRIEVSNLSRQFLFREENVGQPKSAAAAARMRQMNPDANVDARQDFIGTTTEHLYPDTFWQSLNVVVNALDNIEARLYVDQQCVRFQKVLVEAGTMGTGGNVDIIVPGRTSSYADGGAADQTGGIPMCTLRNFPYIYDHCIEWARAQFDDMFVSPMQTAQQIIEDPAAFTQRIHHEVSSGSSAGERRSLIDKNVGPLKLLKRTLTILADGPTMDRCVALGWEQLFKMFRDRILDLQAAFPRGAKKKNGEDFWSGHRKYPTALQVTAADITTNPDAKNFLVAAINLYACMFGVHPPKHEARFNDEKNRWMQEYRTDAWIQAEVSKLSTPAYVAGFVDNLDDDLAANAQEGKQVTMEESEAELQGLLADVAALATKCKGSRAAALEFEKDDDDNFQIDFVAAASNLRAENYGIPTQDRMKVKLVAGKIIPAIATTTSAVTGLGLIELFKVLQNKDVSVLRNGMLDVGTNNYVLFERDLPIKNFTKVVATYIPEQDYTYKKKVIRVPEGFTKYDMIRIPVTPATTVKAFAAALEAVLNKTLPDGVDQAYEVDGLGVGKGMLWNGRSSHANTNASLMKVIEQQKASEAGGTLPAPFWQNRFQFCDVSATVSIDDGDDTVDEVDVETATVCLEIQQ

[3] = molecular target: AMP-activated protein kinase, AMPK (Homo sapiens) (UniProt P54646+O43741+P54619+Q9UGJ0+Q9Y478+Q13131+Q9UGI9); experiment: AMP-dependent Kinase enzyme assay. An in vitro enzyme assay that detects ADP turnover that is directly proportional to AMPK activity. This uses naive AMPK that is activated during the assay with MK-8722; assay type: functional; conditions: 30 µM
[4] = molecular target: Sialic acid-binding Ig-like lectin 9 (Homo sapiens) (UniProt Q9Y336); experiment: Hs-Siglec9 ALPHAscreen SOP 20170721; conditions: 10 µM
Sialic acid-binding Ig-like lectin 9 (Homo sapiens), sequence (Q9Y336 whole entry): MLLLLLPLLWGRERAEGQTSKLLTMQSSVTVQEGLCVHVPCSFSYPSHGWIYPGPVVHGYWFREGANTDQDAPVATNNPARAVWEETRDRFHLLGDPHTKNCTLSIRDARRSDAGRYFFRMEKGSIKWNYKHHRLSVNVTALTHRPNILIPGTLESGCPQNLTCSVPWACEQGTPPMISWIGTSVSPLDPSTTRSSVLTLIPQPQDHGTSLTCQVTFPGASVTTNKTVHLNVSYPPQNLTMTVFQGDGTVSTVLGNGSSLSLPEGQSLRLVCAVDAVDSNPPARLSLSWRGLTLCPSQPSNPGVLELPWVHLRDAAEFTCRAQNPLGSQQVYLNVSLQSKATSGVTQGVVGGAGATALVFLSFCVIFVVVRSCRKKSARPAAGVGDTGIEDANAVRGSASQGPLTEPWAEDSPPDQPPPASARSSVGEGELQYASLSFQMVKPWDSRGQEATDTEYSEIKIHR

[5] = system: Trypanosoma cruzi; experiment: Trypanosoma cruzi phosphomannomutase and mannose-1-phosphate guanylyltransferase assay; assay type: functional; conditions: 10 µM
[6] = molecular target: T2, Arginase-2, mitochondrial (Homo sapiens) (UniProt P78540); experiment: in vitro enzyme assay to detect the production of urea directly proportional to the activity of Arginase II; assay type: functional; conditions: 33.3 µM; note: in the data most compounds retested in dose-response had high values
T2 sequence (whole entry): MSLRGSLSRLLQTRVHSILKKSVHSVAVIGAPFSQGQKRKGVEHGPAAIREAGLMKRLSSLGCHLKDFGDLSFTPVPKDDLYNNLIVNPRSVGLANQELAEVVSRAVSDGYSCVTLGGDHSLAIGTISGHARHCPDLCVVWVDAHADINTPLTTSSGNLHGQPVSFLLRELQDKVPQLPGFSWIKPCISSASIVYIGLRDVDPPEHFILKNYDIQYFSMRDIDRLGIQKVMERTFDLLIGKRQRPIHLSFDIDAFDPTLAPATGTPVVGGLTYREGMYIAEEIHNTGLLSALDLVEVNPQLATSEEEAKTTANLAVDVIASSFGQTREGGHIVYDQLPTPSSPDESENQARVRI

[7] = molecular target: T3, Proteasome subunit beta (Trypanosoma cruzi) (UniProt O96673); experiment: Trypanosoma cruzi proteasome chymotrypsin-like activity (TcProtChymo) assay.; note: in the data most compounds retested in dose-response had high values; assay type: functional; conditions: 9.37 µM
T3 sequence (whole entry): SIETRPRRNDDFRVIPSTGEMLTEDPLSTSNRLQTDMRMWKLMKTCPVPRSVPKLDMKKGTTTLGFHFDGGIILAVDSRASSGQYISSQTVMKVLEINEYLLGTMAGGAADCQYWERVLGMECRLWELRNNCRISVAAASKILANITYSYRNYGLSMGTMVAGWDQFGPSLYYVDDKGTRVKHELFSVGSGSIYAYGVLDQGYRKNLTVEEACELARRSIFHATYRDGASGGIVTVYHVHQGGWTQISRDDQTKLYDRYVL

[8] = species on record: Homo sapiens; experiment: To identify inhibition of the IFN signalling (Jak-Stat) pathway via expression of an eGFP reporter gene under the control of an IFN-stimulated response element (ISRE) containing MxA promoter.; assay type: functional; conditions: 30 µM
[9] = molecular target: T4, Tyrosyl-tRNA synthetase, putative (Trypanosoma cruzi (strain CL Brener)) (UniProt Q4DSP6); experiment: Trypanosoma cruzi tyrosyl tRNA synthetase (TcYRS) _High Tyrosine SOP; assay type: functional; conditions: 30 µM; note: in the data most compounds retested in dose-response had high values
T4 sequence (whole entry): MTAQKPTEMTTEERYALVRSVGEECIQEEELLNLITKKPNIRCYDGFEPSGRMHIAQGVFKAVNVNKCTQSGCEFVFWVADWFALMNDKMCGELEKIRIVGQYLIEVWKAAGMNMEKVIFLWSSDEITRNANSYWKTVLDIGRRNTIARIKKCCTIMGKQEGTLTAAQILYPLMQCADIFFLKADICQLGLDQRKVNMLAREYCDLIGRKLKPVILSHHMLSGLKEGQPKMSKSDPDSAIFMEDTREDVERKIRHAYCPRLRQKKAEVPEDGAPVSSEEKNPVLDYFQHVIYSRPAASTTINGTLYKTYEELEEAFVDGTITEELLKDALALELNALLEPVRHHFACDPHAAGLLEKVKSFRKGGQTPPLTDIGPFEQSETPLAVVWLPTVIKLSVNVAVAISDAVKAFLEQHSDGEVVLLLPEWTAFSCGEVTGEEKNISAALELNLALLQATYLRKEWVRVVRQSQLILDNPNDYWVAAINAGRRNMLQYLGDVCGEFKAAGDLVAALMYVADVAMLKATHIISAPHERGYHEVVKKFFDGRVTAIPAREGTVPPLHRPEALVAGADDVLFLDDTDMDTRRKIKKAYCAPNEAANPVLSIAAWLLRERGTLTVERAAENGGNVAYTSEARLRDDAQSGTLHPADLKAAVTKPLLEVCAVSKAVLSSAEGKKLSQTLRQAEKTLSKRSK

[10] = molecular target: T4, Tyrosyl-tRNA synthetase, putative (Trypanosoma cruzi (strain CL Brener)); experiment: Trypanosoma cruzi tyrosyl tRNA synthetase (TcYRS) SOP; assay type: functional; conditions: 30 µM
[11] = molecular target: Chromo domain-containing protein 1 (Saccharomyces cerevisiae (strain ATCC 204508 / S288c) (Baker's yeast)) (UniProt P32657); experiment: ScCHD-1 Enzyme Inhibition Assay; assay type: functional; conditions: 30 µM; note: in the data most compounds retested in dose-response had high values
Chromo domain-containing protein 1 (Saccharomyces cerevisiae (strain ATCC 204508 / S288c) (Baker's yeast)), sequence (P32657 whole entry, the tested form may be a part): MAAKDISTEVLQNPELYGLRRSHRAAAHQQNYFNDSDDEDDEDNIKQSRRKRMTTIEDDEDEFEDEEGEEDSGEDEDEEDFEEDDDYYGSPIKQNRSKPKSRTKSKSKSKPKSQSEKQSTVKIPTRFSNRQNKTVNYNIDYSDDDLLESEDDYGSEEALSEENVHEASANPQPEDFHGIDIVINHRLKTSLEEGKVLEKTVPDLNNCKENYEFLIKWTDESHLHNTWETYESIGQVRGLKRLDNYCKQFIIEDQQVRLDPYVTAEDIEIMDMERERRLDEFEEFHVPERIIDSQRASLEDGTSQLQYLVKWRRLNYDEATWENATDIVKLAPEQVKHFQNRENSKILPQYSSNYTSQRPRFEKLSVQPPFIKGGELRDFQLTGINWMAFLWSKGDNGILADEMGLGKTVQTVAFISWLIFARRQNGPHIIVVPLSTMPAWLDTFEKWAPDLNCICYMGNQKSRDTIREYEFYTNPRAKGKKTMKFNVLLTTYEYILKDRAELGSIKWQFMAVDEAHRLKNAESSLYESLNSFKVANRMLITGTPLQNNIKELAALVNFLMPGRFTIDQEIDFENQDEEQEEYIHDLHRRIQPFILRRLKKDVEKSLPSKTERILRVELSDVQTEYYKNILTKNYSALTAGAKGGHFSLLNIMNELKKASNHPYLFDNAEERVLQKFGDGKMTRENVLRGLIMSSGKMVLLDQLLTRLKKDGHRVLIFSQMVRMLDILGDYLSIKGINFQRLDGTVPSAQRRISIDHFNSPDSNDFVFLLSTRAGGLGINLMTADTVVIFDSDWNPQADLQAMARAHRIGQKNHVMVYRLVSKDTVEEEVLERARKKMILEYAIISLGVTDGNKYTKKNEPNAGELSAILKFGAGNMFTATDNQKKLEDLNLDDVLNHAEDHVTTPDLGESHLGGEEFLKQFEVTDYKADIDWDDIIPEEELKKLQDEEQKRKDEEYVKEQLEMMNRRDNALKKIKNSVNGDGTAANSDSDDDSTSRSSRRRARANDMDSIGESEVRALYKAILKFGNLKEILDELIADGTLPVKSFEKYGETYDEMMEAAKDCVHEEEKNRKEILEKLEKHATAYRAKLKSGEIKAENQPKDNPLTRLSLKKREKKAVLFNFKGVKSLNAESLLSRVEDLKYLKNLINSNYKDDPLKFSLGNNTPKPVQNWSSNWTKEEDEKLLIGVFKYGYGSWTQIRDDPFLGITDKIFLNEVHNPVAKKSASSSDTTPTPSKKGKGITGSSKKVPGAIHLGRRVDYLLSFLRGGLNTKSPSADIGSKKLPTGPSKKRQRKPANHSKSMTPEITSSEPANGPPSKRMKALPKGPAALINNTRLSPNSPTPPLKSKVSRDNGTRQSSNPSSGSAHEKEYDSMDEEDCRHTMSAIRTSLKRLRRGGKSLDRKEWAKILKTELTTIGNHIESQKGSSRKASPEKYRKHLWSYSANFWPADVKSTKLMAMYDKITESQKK

Compound | Percent Effect [1] | Percent Effect [2] | Percent Effect [3] | Percent Effect [4] | Percent Effect [5] | Percent Effect [6] | Percent Effect [7] | Percent Effect [8] | Percent Effect [9] | Percent Effect [10] | Percent Effect [11]
Cc1cc(C)n(C2CN(CC(O)c3ccc(F)cc3)C2)n1 (configuration not stated) | -2.64% | -15.6% | -6.46% | 8.34% | 0.936% | -5.34% | 12.3% | 4.19% | 6.8% | 12.2% | -6.46%
CC(C)c1nc(C(=O)N2CCOCC2CC(=O)c2ccco2)c[nH]1 (configuration not stated) | 2.93% | -2.63% | 4.64% | 2.67% | 0.682% | 0% | 8.92% | -8.33% | 5.32% | 0% | 1.37%
CS(=O)(=O)CCN1CCC2(CCCN(C3CCOCC3)C2=O)C1 (configuration not stated) | -4.3% | 2.74% | -4.09% | 8.46% | 2.98% | -2% | 3.85% | 13.4% | 2.08% | 11.1% | -0.555%
O=C(c1ccn[nH]1)N1CCCC(n2cncn2)C1 (configuration not stated) | -7.58% | 11.4% | -2.36% | 4.37% | -0.718% | 0.645% | 12.9% | 6.04% | 2.08% | 15.2% | -14.9%
COCC(=O)N1CC[C@@H]2CN(Cc3cccc(Cl)c3)S(=O)(=O)[C@@H]2CC1 | -3.3% | 10.7% | -2.58% | -5.34% | -6.18% | -55% | 9.74% | 5.42% | -3.12% | 12.5% | -5.91%
COC(=O)c1cc(C(=O)N2CCOCC2(C)C)n(-c2ccccc2)n1 | -2.65% | 7.89% | 4.52% | 4.64% | 6.2% | -6.13% | 0% | -3.57% | 4.41% | 17.1% | -9.02%
O=C(c1cccnc1)N1CCC2(CC1)CCN(c1ccsc1)C2=O | -4.05% | -2.6% | 1.54% | -7.82% | -1.28% | -4.52% | 12% | -7.6% | -5.29% | -6.41% | 0.0389%
CN(C)CC1CSCCCN1C(=O)c1ccc(=O)[nH]c1 (configuration not stated) | -6.61% | 2.6% | 6.1% | 5.73% | -5.82% | 0.645% | 7.66% | 0.342% | -1.06% | 3.85% | -3.68%
Cc1cc(C)nc(CCNC(=O)[C@H]2CNC[C@@H](C(=O)N3CCCC3)C2)n1 | -5% | 0% | 2.23% | -0.778% | -8.33% | -5.59% | 5.91% | 29.4% | 2.08% | 3.7% | -3.88%
Cc1nc(C2CCCN(C(=O)c3cccc4c3OCO4)C2)no1 (configuration not stated) | -0.923% | 11.4% | 6.75% | 0.303% | -5.03% | -3.23% | 19.9% | 3.42% | 4.17% | 10.1% | -23.7%
Cc1cc(C2CCCN(C(=O)CN3CCN(C)CC3)C2)n[nH]1 (configuration not stated) | -0.557% | 13.5% | -4.16% | 2.41% | 2.32% | -4.25% | 16.9% | 16.2% | 6.93% | 18.3% | -5.49%
CCc1nnc2n1CCN(CCS(=O)(=O)c1ccccc1)C2 | -7.25% | 13% | 6.16% | 15.6% | -3.37% | 1.07% | -2.87% | 4.97% | 0.971% | 7.32% | -3.89%
Cc1ccc2c(c1)CN(C(=O)C1CCCCC1)C(CN(C)C)CO2 (configuration not stated) | -4.37% | 12.2% | 11.3% | -8.18% | -4.54% | -4.41% | 12% | 8.85% | 3.23% | 9.09% | -13.3%
c1cnn(CC2CN(c3ncnc4sccc34)CCO2)c1 (configuration not stated) | -4.4% | 2.7% | 2.36% | -2.57% | 1.37% | 2.08% | 17.8% | 52.9% | 12.9% | 15.8% | -4.89%
Cc1nccn1CC1CCCN1S(=O)(=O)Cc1ccccc1 (configuration not stated) | -4.51% | 5.06% | 2.14% | 4.66% | 3.49% | 1.9% | -0.573% | -9.27% | 2.46% | 3.8% | -0.456%
Cn1ccnc1CN1CCN(CC(O)c2ccco2)CC1 (configuration not stated) | -7.57% | 18.2% | -3.75% | -8.89% | -1.86% | -0.632% | 17.4% | 16.1% | 6.67% | 7.06% | -4.92%
CC(C)(C)c1n[nH]c(C2CN(C(=O)c3cc(Cl)c[nH]3)CCO2)n1 (configuration not stated) | -6.35% | 15.8% | 3.14% | 10.4% | 3.99% | -5.92% | 17.2% | -3.03% | 2.13% | 15.6% | -6.65%
O=C(N[C@@H]1CCNC[C@H]1O)c1ccc(F)c(Cl)c1 | -3.79% | 5.41% | 0.871% | 3.76% | -3.09% | -1.43% | 1.21% | -2.61% | 3.7% | 9.76% | -2.77%
Cc1occc1C(=O)N1CCc2ncnc(-c3cnn(C)c3)c2CC1 | -2.67% | -5.41% | -4.37% | 0.728% | 6.75% | -1.24% | 4.21% | 4.88% | 1.07% | 3.7% | -4.52%
CSCC(C)(O)CNC(=O)c1ccc(Br)cc1C (configuration not stated) | 0.706% | 0% | 2.08% | -6.13% | -1.27% | -1.74% | 8.15% | -5.12% | 2.15% | 6.17% | 0.55%
CC(C)c1ncc2c(n1)CN(Cc1nc(Cc3ccccc3)no1)CC2 | -3.61% | 10.8% | -1.07% | 3.74% | 2.69% | -2.77% | -5.92% | 10.2% | 17.8% | 23.2% | 0.435%
O=C(C1SCCc2sccc21)N1CCN(CCO)CC1 (configuration not stated) | -6.92% | 16.2% | -1.14% | 33.4% | 2.34% | 22.5% | 17.7% | 11.7% | -3.96% | 15.8% | -3.8%
